# According to PubChem BioAssay (NCI):
# About 79,000 compounds went through this panel and 15% of them were active in at least one assay; those are over-represented in the sample as a whole. Unmarked numbers belong to inactive results. Active and inactive are the calls of the source. Cut-off read from the data, not from the text of the source: active = growth inhibition above about 70%; inactive = the rest. Where a SMILES comes first, the peptide text is derived from it. The star is where a group is joined. Bz = O=C(c1ccccc1)*; Bn = c1ccc(C*)cc1; βAla = NCCC(=O)O
# Experiments:
# [1] = NCI Yeast Anticancer Drug Screen. Data for the rad50 strain (AID 155);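 note: 0% = growth of vehicle-only cultures of the same strain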; details: S. cerevisiae rad50 strain growth inhibition; at 50.0 µM; stronger effect = higher value
# Summary of the method: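 Genetically altered yeast (DNA repair pathway); compound treatment; growth inhibition vs vehicle ctrl.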
# [2] = NCI Yeast Anticancer Drug Screen. Data for the mec2-1 strain (AID 157); details: S. cerevisiae mec2-1 strain, at 50.0 µM, stronger effect = higher value
# Summary of the method: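 Using mec2-1 yeast: add compound, measure growth, express inhibition versus vehicle-treated cultures.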
# [3] = NCI Yeast Anticancer Drug Screen. Data for the sgs1 mgt1 strain (AID 161);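 note: 0% = growth of cultures given vehicle only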; details: S. cerevisiae sgs1 mgt1 strain, at 50.0 µM, stronger effect = higher value
# Summary of the method: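 Percent growth inhibition was derived by comparing compound-exposed mutant yeast with vehicle-exposed cultures. The strain carries alterations in DNA damage repair.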
# [4] = NCI Yeast Anticancer Drug Screen. Data for the cln2 rad14 strain (AID 165);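 note: 0% = growth equal to vehicle treated cultures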; details: S. cerevisiae cln2 rad14 strain, at 50.0 µM, stronger effect = higher value
# Summary of the method: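 Yeast strain cln2 rad14, bearing defects in cell cycle control and DNA repair, serves as the test system; values reflect growth inhibition compared with vehicle.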
# [5] = NCI Yeast Anticancer Drug Screen. Data for the bub3 strain (AID 167); details: S. cerevisiae bub3 mutant strain, at 50.0 µM, stronger effect = higher value
# Summary of the method: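 Yeast carrying a defined mutation is treated with each compound, and growth is compared with that of vehicle-exposed cells to give inhibition.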
# [6] = NCI Yeast Anticancer Drug Screen. Data for the mlh1 rad18 strain (AID 175); details: S. cerevisiae mlh1 rad18 strain growth inhibition; at 50.0 µM; stronger effect = higher value
# Summary of the method: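 Steps: expose repair-defective yeast to compound; measure growth; express inhibition against vehicle-treated controls.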
Compound,growth inhibition [1],growth inhibition [2],growth inhibition [3],growth inhibition [4],growth inhibition [5],growth inhibition [6]
N=C(N)Cn1cnc2ccccc21,-13.7%,-10.3%,-9.65%,14.9%,3.8%,-18.4%
O=C(Cn1c2c(c3ccccc31)CCCC2)NC1CCCCC1,2.6%,-28.4%,21.9%,30.3%,1.25%,9.7%
COc1cc([C@H]2c3[nH]c4ccccc4c3C[C@H]3COC(=O)N32)cc(OC)c1O,56.5%,9.85%,25%,12.1%,18.9%,51.9%
Oc1ccc(N=Nc2ccccc2)c(O)c1,54%,29.1%,43.5%,-18.9%,46%,64%
CCCCC(=O)N[C@H]1C[C@H]2CC[C@@]1(C)C2(C)C,-23.2%,7.5%,-16.6%,-4.05%,10.9%,-11.8%
CCC(=O)/C=C/c1ccccc1,-1.55%,-14.2%,-22.1%,-23.9%,-34.5%,-47.6%
COc1cc(CC(NC(=O)c2ccccc2)C(C)=O)cc(OC)c1OC (centres undefined),-9.7%,9.35%,-5.4%,-26.2%,27.8%,-4.1%
CC1=C(C(=O)NC(C)(C)C)CC(C(=O)NC(C)(C)C)C(C)N1 (centres undefined),-21.4%,-25.8%,-17.6%,2.45%,-3.2%,-18.2%
COc1cc2c(cc1OC)C(c1cc(OC)c(OC)c(OC)c1)C1(O)C(=O)OCC1(O)C2 (centres undefined),20.1%,-8.25%,13.1%,21.8%,19.4%,20.2%
Cn1c(SCc2ccc(F)cc2)nnc1C12CC3CC(CC(C3)C1)C2,-32.2%,-12.2%,-22.6%,-1.95%,-17.4%,-48.1%
CCOC1=C(C#N)C(=O)NC2OC(CO)C(O)C2O1 (centres undefined),11.4%,5.45%,11.6%,-8.95%,17.9%,15.8%
C=CCCCCCCCCC(=O)N(CC#N)CC(C)C,79.1% (active),82% (active),91.5% (active),76% (active),87.2% (active),91.5% (active)
Cc1ccc(S(=O)(=O)NC(CO)C(=O)O)cc1 (centres undefined),-1.1%,-18.6%,-30.4%,-24.6%,-46%,-9.65%
O=C(Nc1ccsc1)c1ccccc1,-10.8%,-8.7%,-19.3%,-58.2%,-27.4%,-3.25%
CN1CCC(O)(C(C)(C)C)CC1,-5.05%,-5.15%,3.65%,10.9%,-3.7%,-68.9%
CSc1ccc(NC(=O)Nc2cc(Cl)c(Cl)cc2C)cc1,4.7%,60.5%,46.8%,-1.95%,35%,25.2%
S=C1N=C2c3ccccc3C2C(=S)S1 (centres undefined),-4.8%,-12.8%,0%,-24.9%,4.75%,-7.25%
O=C(Nc1ccn(CCOC(=O)c2ccccc2)c(=O)n1)c1ccccc1,-9.4%,-21.3%,22.8%,14.6%,23.7%,47.6%
CC1SC2=NC3=C(c4ccccc4C3=O)C(c3ccc(Br)cc3)N2C1=O (centres undefined),-37.5%,-15.9%,-36.3%,-15.8%,-37%,-32.8%
O=C1CCC([N+](=O)[O-])C(c2ccccc2Cl)N1 (centres undefined),10.7%,-15.9%,20.1%,-0.9%,29.7%,20.5%

Compound,growth inhibition [1],growth inhibition [2],growth inhibition [3],growth inhibition [4],growth inhibition [5],growth inhibition [6]
CC(C)CC(F)(C(N)=O)C(N)=O,-4.6%,-4.15%,-3.4%,-3.05%,-5.65%,-4.2%
COC(=O)/C=C/c1ccc2c(c1)CCCC2,18.1%,15.1%,10.6%,-8.7%,22.2%,24.4%
CN1CCCCC1C(O)CO (centres undefined),11.4%,-5.7%,-8.05%,-47.4%,-3.2%,-27.1%
CC(=O)C(=Cc1ccc(Cl)c(Cl)c1)C(C)=O,99.5% (active),99.7% (active),99.7% (active),99.6% (active),99.5% (active),99.5% (active)
CCCCC(C)NC=O (centres undefined),31.4%,13%,3.9%,9%,14.4%,24.6%
O=[N+]([O-])c1c(O)c2nonc2c2nn(-c3ccccc3)nc12,1.7%,15%,55.4%,25.8%,-15.7%,-15.4%
Nc1nc2ncc(=O)[nH]c2c(=O)[nH]1,-35.1%,-4.2%,-8.55%,-31.3%,20.3%,-8.4%
Cc1ccc(NC(=O)CC2C(=O)Nc3ccccc3S2=O)c(C)c1 (centres undefined),-7.85%,-24.9%,4.45%,20.4%,15.8%,-5.55%
OC1CCCSC1 (centres undefined),18.1%,-15.9%,12.8%,4.75%,16.6%,27.9%
COC(=O)C(CSCc1ccccc1)NC(=O)C(CSCc1ccccc1)NC(=O)CCNC(=O)c1ccccc1 (centres undefined) ({Bz-βAla}-Cys(Bn)-Cys(Bn)-OMe; configuration not given here),13.9%,-5.05%,2.1%,30.1%,-0.9%,9.05%
CNC(=O)NC(c1cc(OC)c(O)c(OC)c1)c1cc2c(cc1O)OCO2 (centres undefined),29.5%,38.8%,11.8%,9.6%,8.05%,44.6%
CC(CCCSC(=N)N)SC(=N)N (centres undefined),4.9%,-3.5%,-0.3%,24.2%,-2.2%,12.6%
CN1CCN(CCCN2CC(=O)N3Cc4ccccc4CN3C(=O)C2)CC1,-26.6%,-1.35%,-9.45%,1%,5.15%,-3%
O=S1CCCO1 (centres undefined),-7.55%,-8.6%,-13.8%,-41.2%,11%,0.3%
O=C(c1nc2ccc(Cl)cc2[nH]c1=O)C(O)c1ccc2c(c1)OCO2 (centres undefined),-10.9%,-10.2%,-3.85%,21.1%,-13.2%,5.2%
CCOC(OCC)/C(C)=N/N(C)C,5.05%,8.95%,-5.35%,7.3%,-6.1%,-2.5%
CC[n+]1ccc(C#N)cc1,19.9%,-3.25%,7.85%,7.9%,2.6%,16.9%
Clc1cccc2c(SCCCCCSc3c4ccccc4nc4c(Cl)cccc34)c3ccccc3nc12,-3.45%,-8.9%,-22.4%,-33.5%,-23.9%,-24.6%
O=C(Cn1c(=O)oc2ccc(C(=O)c3ccc(F)cc3)cc21)c1ccc([N+](=O)[O-])cc1,-13.8%,-36%,-15.6%,-24.6%,-21.6%,-14.8%
